Screens from PubChem BioAssay.
ATXN viability: reduces viability in counter-screen for ATXN expression inhibitors. S2 cells (HEK-293 line with an ATXN2-luciferase reporter) viability, CellTiter-Fluor protease fluorescence, 24 h. Potency, µM (doses to about 56.7 µM), actives largely listed as cytotoxic. actives 0.49% (n = 400,000); also: potency is read from the fitted curve at half-maximal effect; nearly all actives have a fitted effect of over 40% in size
ATXN2 expr inh: inhibitors of ATXN2 expression; HEK-293 ATXN2-luciferase reporter, luminescence, 24 h; Potency, µM (highest dose often 57 µM), for inactives: top-dose activity change, negative = inhibition, usual class: inhibitors; actives 0.72% (n = 360,000); AID 1745845; also: potency is read from the fitted curve at half-maximal effect; % is scaled to controls: 0 for no effect and ±100 for the full control effect; nearly all actives have a fitted effect of over 55% in size
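ATXN2-luciferase reporter cells (luciferase flanked by upstream and downstream ATXN2 gene portions) were treated 24 h at 37 °C with compounds at up to 57 uM. SteadyGlo luminescence gave expression; GF-AFC fluorescence gave viability.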
IL1B secr inh: inhibitors of inflammasome signaling (IL-1 beta secretion); activity change, % at 57.5 µM; THP-1 LPS/ATP IL-1B secretion, AlphaLISA, 16 h; hits give low values; actives 4.7% (n = 360,000); in the data active = activity change below about -50%; inconclusive = mostly about -30% to -49%; also: % is scaled to controls: 0 for no effect and ±100 for the full control effect
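THP-1 cells pretreated 1 hr with compounds (up to 57.5 uM final), then stimulated with LPS (250 ng/mL final) plus ATP (1.25 mM final); secreted IL-1B measured by AlphaLISA after 16 hr, decreased signal indicating inhibition.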
USP2a inh: inhibitors of human ubiquitin-specific protease USP2a; actives 0.01% (n = 330,000); Potency, µM (highest dose often 38.3 µM), for inactives: at the top dose activity change, negative = inhibition, hits mostly inhibitors; USP2 core, Ub-CHOP2 coupled fluorogenic reporter, 485/531;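 also: potency is read from the fitted curve at half-maximal effect; plate controls were DMSO wells for no effect and full inhibition by NEM control for full effect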
Target sequence (O75604 whole entry, looked up): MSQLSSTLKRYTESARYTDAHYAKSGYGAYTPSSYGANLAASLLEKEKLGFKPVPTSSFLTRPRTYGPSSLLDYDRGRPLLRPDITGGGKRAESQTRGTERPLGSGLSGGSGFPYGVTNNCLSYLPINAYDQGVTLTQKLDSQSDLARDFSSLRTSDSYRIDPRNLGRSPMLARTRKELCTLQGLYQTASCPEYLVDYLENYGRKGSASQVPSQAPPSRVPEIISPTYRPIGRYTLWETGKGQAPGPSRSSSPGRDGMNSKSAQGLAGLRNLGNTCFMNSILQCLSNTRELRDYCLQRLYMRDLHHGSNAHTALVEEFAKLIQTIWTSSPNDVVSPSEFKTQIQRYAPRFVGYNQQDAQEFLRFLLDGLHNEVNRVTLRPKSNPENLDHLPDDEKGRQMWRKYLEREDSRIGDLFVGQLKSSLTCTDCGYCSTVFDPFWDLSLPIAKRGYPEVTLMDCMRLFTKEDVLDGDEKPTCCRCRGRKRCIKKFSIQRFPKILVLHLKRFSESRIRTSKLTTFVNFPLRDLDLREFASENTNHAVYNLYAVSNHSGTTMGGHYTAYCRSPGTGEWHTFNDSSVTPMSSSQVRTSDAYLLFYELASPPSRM
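Deubiquitinase activity read as fluorescence (485/531 nm) after Ub-CHOP2 cleavage activates the enterokinase reporter on its substrate; USP2 core 10nM, Ub-CHOP2 and substrate 25nM each, 30min compound preincubation then 60min RT; data normalized to NEM, curves fitted.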
USP1 inh: inhibitors of human USP1/UAF1 deubiquitinase; actives 0.23% (n = 390,000); O94782; recombinant USP1/UAF1, Ub-Rhodamine cleavage fluorescence; Potency, µM (top dose mostly 57.1 µM), for inactives: top-dose activity change, negative = inhibition, most hits filed as inhibitors; also: potency is read from the fitted curve at half-maximal effect; % is scaled to controls: 0 for no effect and ±100 for the full control effect; nearly all actives have a fitted effect of over 60% in size
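USP1/UAF1 complex (1 nM) preincubated 15 min at room temperature with compound, then Ub-Rho substrate (150 nM final) added. Kinetic fluorescence at 480/540 nm over 6 reads at 60 s intervals; 50 mM HEPES pH 7.8, 0.5 mM EDTA, 0.1 mg/ml BSA, 1 mM TCEP, 0.01% Tween-20.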
Starred values were filed as active, the others as inactive; i = inactive; ? = inconclusive; . = no result given; [ ] = dose if it differs, or a comment. Shown are actives, neighbours in structure and some others; about 4.8% of the full set was active somewhere. Unless noted, calls follow the shape of the dose curve; as a rule, active = well fitted curve in the direction sought with a large enough effect; inconclusive = small, poorly fitted or top-dose-only effect, or another doubt; inactive = no such curve, though single readings can be large; an effect the other way counts as inactive or inconclusive.

SMILES	ATXN viability	ATXN2 expr inh	IL1B secr inh	USP2a inh	USP1 inh
N#C/C(=C\c1ccc(Cl)c([N+](=O)[O-])c1)c1ccccn1	i	-36.9%	-96.8*	-0.2%	-26.0%
CC1=C(Nc2ccc(C(=O)O)cc2)C(=O)c2ccccc2C1=O	?	-13.4%	30.1	-4.4%	?
Cc1ccc(S(=O)(=O)Nc2cccnc2Oc2ccc(Cl)cc2)cc1	i	-8.5%	0.0	2.8%	-17.0%
CNc1ccc(Br)cc(C(=O)/C=C/c2cccc(OC)c2OC)c1=O	.	.	-11.8	1.3%	-11.2%
Cc1ccc(Cn2nnnc2CN2CCC(c3nc4ccc(Cl)cc4[nH]3)CC2)cc1	i	?	-81.4*	-1.4%	-6.5%
Cc1ccc(O)c(NC(=S)NC(=O)c2ccccc2Cl)c1	i	16.4%	-58.1*	3.5%	-11.0%
CCOc1ccc(CCNC(=O)c2ccc(-n3c(C)cc4c3CCC(C)C4)cc2)cc1OCC (stereo not given)	.	.	.	.	-6.1%
O=C(NC(=C(Cl)Cl)S(=O)(=O)c1ccc(Cl)cc1)c1ccccc1	?	?	-92.9*	-0.6%	-15.8%
O=C(C=Cc1ccccn1)c1ccccc1O	.	?	-94.5*	.	10.0%
CC(=O)CCC(=O)N1CCC(n2c(C3CCCO3)nc3cc(C(F)(F)F)ccc32)CC1 (stereo not given)	i	.	.	.	.
CSc1ncnc2c1cnn2-c1ccc(C)cc1C	i	18.5%	0.4	2.0%	-12.7%
Cc1c(C(=O)NCc2ccc(C(C)C)cc2)sc(=O)n1Cc1cccc(F)c1	i	7.8%	-3.2	.	.
Cc1ccc2nc(SCC(=O)N/N=C/c3ccco3)cc(C)c2c1	i	-5.5%	-6.8	3.8%	-13.0%
COc1ccc(C=CC(=O)c2c(OC)cc(OC)c(OC)c2O)cc1	i	-6.7%	-62.7*	.	?
CCN(CC)CCNC(=O)c1ccc(NC(=O)c2cn(-c3ccc(F)cc3)nc2-c2cccc(OC)c2)cc1	28.2µM*	?	-89.6*	4.3%	-8.1%
O=C(CSC1=NCCN1)Nc1cccc([N+](=O)[O-])c1	i	-18.9%	-66.6*	1.6%	-10.5%
O=C(CSc1nc2ccccc2nc1SCC(=O)N1CCCCC1)N1CCCCC1	?	?	-59.5*	0.0%	-12.7%
CCOc1ccc(CCNC(=O)c2cc(=O)[nH]c3ccc(S(=O)(=O)N4CCCCC4)cc23)cc1OCC	.	.	.	.	-27.5%
O=C(/C=C/c1ccc(-c2ccccc2[N+](=O)[O-])o1)c1ccc(F)cc1	?	?	-99.3*	-0.3%	-11.5%
C=C1C(=O)OC2C1CCC(C)C1C=CC(=O)C12C (stereo not given)	?	?	-67.7*	.	-6.1%
CC(C)Oc1cccc(C(=O)C2CCCN(C(=O)c3cc(C(F)(F)F)[nH]n3)C2)c1 (stereo not given)	i	-16.9%	-54.4*	1.4%	-29.1%
Cc1ccc(/C=N/N2C(=S)SC(C)(C)C2N(O)C(=O)Nc2ccc([N+](=O)[O-])cc2)cc1 (stereo not given)	i	-18.3%	-70.5*	0.5%	-9.2%
CCOC(=O)c1ccc(Nc2ncnc3c2cnn3C)cc1	i	6.1%	-13.9	2.0%	?
CCOC(=O)/C=C/C(=O)OCC(=O)Nc1ccc(OC)c(Cl)c1	i	.	?	2.9%	-15.6%
NC(Cc1ccc(Cl)cc1)c1csc(Nc2ccc(C(F)(F)F)cn2)n1 (stereo not given)	31.6µM*	-22.5%	-67.4*	.	.
SMILES	ATXN viability	ATXN2 expr inh	IL1B secr inh	USP2a inh	USP1 inh
O=C(Nc1ccc(S(=O)(=O)Nc2ncccn2)cc1)C1COc2ccccc2O1 (stereo not given)	i	20.1%	-8.0	1.8%	-15.3%
Cc1ccc(S(=O)(=O)N2[C@@H](c3cccc(Cl)c3)C(C(=O)OC(C)(C)C)=CC[C@H]2c2ccc(C(C)C)cc2)cc1	i	4.9%	-6.6	.	.
COc1ccc(CN2CCN(CCCc3ccccc3)C(CCO)C2)cc1OC (stereo not given)	i	0.3%	-12.7	0.1%	-16.8%
O=C(c1ccncc1)N1CCN(C(=O)c2ccco2)CC1	i	13.6%	-5.6	2.1%	-8.9%
Cc1ccc(C(=O)NCc2ccco2)cc1[N+](=O)[O-]	i	6.4%	-3.5	0.7%	4.6%
O=C(O)C(O)Cc1ccc(O)c(O)c1 (stereo not given)	.	-12.3%	.	.	.
Cc1c(C(=O)N(Cc2ccccc2F)C2CCS(=O)(=O)C2)oc2ccccc12 (stereo not given)	.	.	.	.	-6.3%
CN(c1ccccc1)S(=O)(=O)c1ccc(C(=O)NCc2ccccc2F)cc1	?	5.4%	-28.9	0.9%	-10.0%
O=Nc1c(O)n(Cc2c(Cl)cccc2Cl)c2ccccc12	i	0.8%	?	0.6%	-3.3%
Cc1cc(Br)ccc1NC(=O)CN(C)C(=O)C1CCN(c2ncnc3sc(C)c(C)c23)CC1	?	?	-56.3*	.	-3.7%
CC(=O)N1c2ccc(S(=O)(=O)N3CCCC(C(=O)NCc4ccccc4Cl)C3)cc2CC1C (stereo not given)	i	-8.3%	-55.1*	-1.0%	-27.2%
Cc1cc(Nc2ccccc2F)n2nc(Cc3ccc(Cl)cc3)nc2n1	i	-19.2%	.	.	-14.8%
COc1ccc(CN2CCC(CO)(Cc3cccc(C(F)(F)F)c3)CC2)cc1Cn1cccn1	i	.	-75.3*	0.3%	-23.0%
COc1cc(NC(=O)COc2ccc(-n3ccnc3)cc2)cc(OC)c1	i	.	-106.0*	1.0%	?
CC1(NC(=O)Cc2c(F)cccc2Cl)CCS(=O)(=O)C1 (stereo not given)	i	-3.0%	20.0	6.1%	-30.1%
CCCCN(CC)CCCNC(=O)c1cc2c(=O)[nH]c3ccccc3c2s1	i	1.6%	-73.2*	-0.2%	-12.6%
CC(=O)Oc1ccccc1C(=O)NC(C)CCc1ccccc1 (stereo not given)	i	-14.8%	-71.9*	-1.6%	-2.3%
CC1CCN(C(=O)c2ccc(NC3=C(Cl)C(=O)N(Cc4ccccc4)C3=O)cc2)CC1	?	?	-93.0*	1.9%	?
Cc1ccc(NNC(=S)Nc2ccc(C(C)C)cc2)c(C)c1	i	1.5%	-108.5*	-0.3%	-8.6%
COc1cc(CNC(=O)Nc2cccn3nc(COCCO)nc23)cc(OC)c1OC	i	5.7%	-6.2	.	.
Cc1cc(C)n(-c2ccc(C(=O)Nc3ccc(N4CCOCC4)cc3)cc2)n1	i	-9.3%	-17.7	0.1%	-25.6%
COc1cccc(C(=O)/C=C/Nc2ccc(S(=O)(=O)Nc3cccc(C(C)=O)c3)cc2)c1	?	?	-28.1	-14.1%	-7.7%
O=C(CC[C@H]1O[C@@H](n2ccc(=O)[nH]c2=O)[C@H](O)[C@@H]1O)NCC1CCCO1 (stereo not given in full)	i	5.0%	11.4	.	.
CC(=O)c1ccc(OC(C)C)c(CSC(=N)N)c1	i	-10.7%	?	11.9%	-6.8%
CC(C)(C)NCC(O)CON=C1c2ccccc2-c2ccccc21 (stereo not given)	.	-36.0%	-98.4*	-1.3%	-20.4%
